{"source": "PubChem BioAssay (NCI)", "note": "This is part of a sample that, as a whole, favours compounds with a hit. Of some 83,000 tested, about 20% had one in any assay.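 Interpretation: 100, growth as untreated; towards 0, rising growth inhibition; 0, no net growth; 0 to -100, cell death. Compounds scoring below 10 were considered active.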 Values without a mark were called inactive. Activity calls are given as the source filed them.", "data": [{"test_system": "BT-549 breast", "assay": "NCI-60 one-dose screen, 48 h (100 = growth as untreated, 0 = no growth, -100 = all killed)", "conditions": "10 µM unless noted", "values": [{"molecule": "Cc1csc(-c2nnc(Nc3ccc(Oc4ncccc4-c4ccnc(N)n4)cc3)c3ccccc23)c1", "growth": "60.4%"}, {"molecule": "CC(C)CC(=O)Nc1n[nH]c2c1CN(C(=O)C1CCN(C)CC1)C2(C)C", "growth": "33.7%"}, {"molecule": "Cc1ccccc1N1C(c2ccccc2)=NNC12C=CC(=O)C=C2Cl", "note": "(stereo unspecified)", "growth": "106%"}, {"molecule": "C=CCn1c(=O)c2cnc(Nc3ccc(N4CCN(C)CC4)cc3)nc2n1-c1cccc(C(C)(C)O)n1", "growth": "1.3% (active)"}]}, {"test_system": "MDA-MB-435 melanoma", "assay": "NCI-60 one-dose screen, 48 h (100 = growth as untreated, 0 = no growth, -100 = all killed)", "conditions": "10 µM unless noted", "values": [{"molecule": "Cc1cc(C)n(CC(=O)Nc2ccc(-c3nc4ccccc4s3)cc2)n1", "growth": "107%"}, {"molecule": "CNS(=O)(=O)Nc1nccc(Cc2c(C)c3ccc(Oc4ncccn4)cc3oc2=O)c1F", "growth": "37.1%"}, {"molecule": "C[C@@H](Oc1cc(-n2cnc3ccc(CN4CCN(C)CC4)cc32)sc1C(N)=O)c1ccccc1C(F)(F)F", "growth": "9.74% (active)"}, {"molecule": "COc1ccc(Cl)c(Nc2nc3ccccc3nc2NS(=O)(=O)c2cccc(NC(=O)C(C)(C)N)c2)c1", "growth": "53.5%"}, {"molecule": "COc1ccc(-c2ccc3c(N4CCOC[C@@H]4C)nc(N4CCOC[C@@H]4C)nc3n2)cc1CO", "growth": "-14.1% (active)"}, {"molecule": "O=C(Nc1cccc(Cl)c1)Nc1ncc(CCNc2ncnc3ccsc23)s1", "growth": "12.5%"}, {"molecule": "C#Cc1cccc(Nc2ncnc3cc(OCCOC)c(OCCOC)cc23)c1", "growth": "74.7%"}, {"molecule": "O=C(Nc1ccc(Nc2ncnc3sc4c(c23)CCOC4)cc1)Nc1ccc(Cl)c(C(F)(F)F)c1", "growth": "99.1%"}, {"molecule": "CCCCN1C(=O)c2cccc3c(-c4ccc5c(c4)ncn5C4CCCCC4)ccc(c23)C1=O", "growth": "109%"}, {"molecule": "COc1cc(Nc2c(C#N)cnc3cc(OCCCN4CCN(C)CC4)c(OC)cc23)c(Cl)cc1Cl", "growth": "31.1%"}, {"molecule": "COc1ncc(-c2ccc3nccc(-c4ccnnc4)c3c2)cc1NS(=O)(=O)c1ccc(F)cc1F", "growth": "-78% (active)"}, {"molecule": "C/C(=C(/c1ccc(Cl)cc1)c1ccc(OCCN2CCCC2)cc1)c1ccccc1", "growth": "55.1%"}, {"molecule": "COc1cc(OC)c(/C=C/S(=O)(=O)Cc2ccc(OC)c(NCC(=O)O)c2)c(OC)c1", "growth": "-30.5% (active)"}, {"molecule": "Nc1ncnc2c1ccn2-c1cccc(NC(=O)c2ccc(N3CCOCC3)c(C(F)(F)F)c2)c1", "growth": "53.7%"}, {"molecule": "C/C=C/C=N/NC(=S)Nc1ccccc1", "growth": "109%"}, {"molecule": "C=CC(=O)Nc1cc(Nc2nccc(-c3cn(C)c4ccccc34)n2)c(OC)cc1N(C)CCN(C)C", "growth": "-93.9% (active)"}, {"molecule": "C[C@@H](NC(=O)c1ncnc(N)c1Cl)c1ncc(C(=O)Nc2cc(C(F)(F)F)c(Cl)cn2)s1", "growth": "39.3%"}, {"molecule": "COc1cc2c(Oc3ccc4[nH]c(C)cc4c3F)ncnc2cc1OCCCN1CCCC1", "growth": "99.6%"}, {"molecule": "NC[C@@](O)(c1ccc(Cl)cc1)c1ccc(-c2cn[nH]c2)cc1", "growth": "12.2%"}, {"molecule": "Cc1cc(O)cc(-c2c(-c3ccnc(-c4cccnc4)c3)cnn2C)c1", "growth": "61.9%"}, {"molecule": "CS(=O)(=O)N1CCN(Cc2cc3nc(-c4cccc5[nH]ncc45)nc(N4CCOCC4)c3s2)CC1", "growth": "22.4%"}, {"molecule": "CN[C@@H]1C[C@H]2O[C@@](C)([C@@H]1OC)n1c3ccccc3c3c4c(c5c6ccccc6n2c5c31)C(=O)N[C@H]4O", "growth": "-79.4% (active)"}, {"molecule": "O=c1[nH]ccc2c(S(=O)(=O)N3CCCNCC3)cccc12", "growth": "88%"}, {"molecule": "CCN(CCCOc1ccc2c(Nc3cc(CC(=O)Nc4cccc(F)c4)[nH]n3)ncnc2c1)CCOP(=O)(O)O", "growth": "69.2%"}, {"molecule": "Cn1cc(-c2cnn3c(N)c(Br)c([C@@H]4CCCNC4)nc23)cn1", "growth": "39.1%"}, {"molecule": "C[C@@H](Nc1cc(F)cc(F)c1)c1cc(C(=O)N(C)C)cc2c(=O)cc(N3CCOCC3)oc12", "growth": "64.8%"}, {"molecule": "COc1ccc2c(CCCc3ccc(Cl)cc3Cl)c3[n+](cc2c1OC)CCc1cc2c(cc1-3)OCO2", "growth": "-71.2% (active)"}, {"molecule": "Cn1c(=O)c(F)c(Nc2ccc(I)cc2F)c2c(=O)n(C[C@@H](O)CO)cnc21", "growth": "44.3%"}, {"molecule": "CC(C)(C)c1cnc(CSc2cnc(NC(=O)C3CCNCC3)s2)o1", "growth": "-58.7% (active)"}, {"molecule": "NC1(C(=O)N[C@@H](CCO)c2ccc(Cl)cc2)CCN(c2ncnc3[nH]ccc23)CC1", "growth": "26.3%"}, {"molecule": "COC(=O)c1ccc2c(C(=Nc3ccc(N(C)C(=O)CN4CCN(C)CC4)cc3)c3ccccc3)c(O)[nH]c2c1", "growth": "72.6%"}, {"molecule": "CS(=O)(=O)CCNCc1ccc(-c2ccc3ncnc(Nc4ccc(OCc5cccc(F)c5)c(Cl)c4)c3c2)o1", "growth": "31.2%"}]}]}
